# Assay results reported in article PMC7862700, “An all-to-all approach to the identification of sequence-specific readers for epigenetic DNA modifications on cytosine”.
# Key:
# Experiment in all cases: DAPPL (digital affinity profiling via proximity ligation, sequencing); 10 mM Tris-HCl pH 7.5, 50 mM NaCl, 1 mM DTT, 4% glycerol, room temperature, 30 min; GST-TFs on glutathione beads, 16-mer random dsDNA library, 0.1% formaldehyde crosslink after washing; high values mean tight binding
# [1] = biological target: T1, FEV (Homo sapiens, UniProt Q99581 1-238); conditions: protein: recombinant; tags: N-terminal GST; dsDNA, one strand shown
# T1 sequence: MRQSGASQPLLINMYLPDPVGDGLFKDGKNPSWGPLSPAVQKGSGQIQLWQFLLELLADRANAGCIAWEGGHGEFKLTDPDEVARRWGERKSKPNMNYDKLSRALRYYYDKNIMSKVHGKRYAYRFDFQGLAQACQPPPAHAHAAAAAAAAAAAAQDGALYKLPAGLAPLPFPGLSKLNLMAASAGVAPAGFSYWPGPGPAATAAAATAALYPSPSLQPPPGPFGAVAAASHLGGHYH
# In short: (§1)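 Pools were built from human transcription factors expressed in yeast as GST fusions, captured on glutathione beads and DNA-barcoded, along with a tag-only sample. Incubation with 200 nmole of a 16-mer random double-stranded DNA library lasted 30 min at room temperature in Tris/NaCl/DTT/glycerol buffer, and was followed by washing, 0.1% formaldehyde crosslinking, proximity ligation, PCR amplification and Illumina NextSeq500 sequencing. Binding signal is the quotient of each hexamer's read frequency for a factor and its frequency for the tag-only sample.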
# [2] = biological target: ETV5 (Homo sapiens, UniProt P41161 1-510); conditions: protein: recombinant; tags: N-terminal GST; dsDNA, one strand shown
# In short: as §1
# [3] = biological target: HSF1 (Homo sapiens, UniProt Q00613 1-529); conditions: protein: recombinant; tags: N-terminal GST; chain copies: 3; dsDNA, one strand shown
# In short: as §1
# [4] = biological target: T2, SPIC (Homo sapiens, UniProt Q8N5J4 1-248); conditions: protein: recombinant; tags: N-terminal GST; dsDNA, one strand shown
# T2 sequence: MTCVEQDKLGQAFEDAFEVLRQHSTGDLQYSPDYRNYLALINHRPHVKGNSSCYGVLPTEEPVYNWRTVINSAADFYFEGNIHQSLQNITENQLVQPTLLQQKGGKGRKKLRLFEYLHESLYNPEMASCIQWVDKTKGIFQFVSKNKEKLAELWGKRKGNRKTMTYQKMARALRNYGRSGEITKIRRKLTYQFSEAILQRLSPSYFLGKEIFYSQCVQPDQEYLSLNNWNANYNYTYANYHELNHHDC
# In short: as §1
# [5] = biological target: ELF4 (Homo sapiens, UniProt Q99607 1-663); conditions: protein: recombinant; tags: N-terminal GST; dsDNA, one strand shown
# In short: as §1
# [6] = biological target: T3, ELK4 (Homo sapiens, UniProt P28324-2 1-405); conditions: protein: recombinant; tags: N-terminal GST; dsDNA, one strand shown
# T3 sequence: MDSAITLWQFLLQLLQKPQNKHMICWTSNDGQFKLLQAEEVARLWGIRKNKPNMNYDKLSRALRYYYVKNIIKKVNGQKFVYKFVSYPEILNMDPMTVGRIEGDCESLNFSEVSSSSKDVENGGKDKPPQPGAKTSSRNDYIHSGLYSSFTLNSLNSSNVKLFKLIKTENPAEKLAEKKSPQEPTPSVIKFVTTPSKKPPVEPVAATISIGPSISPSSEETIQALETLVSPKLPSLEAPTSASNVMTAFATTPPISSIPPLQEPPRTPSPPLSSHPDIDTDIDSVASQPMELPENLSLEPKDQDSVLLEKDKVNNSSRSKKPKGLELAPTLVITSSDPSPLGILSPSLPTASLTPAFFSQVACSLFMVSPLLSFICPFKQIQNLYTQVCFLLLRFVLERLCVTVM
# In short: as §1
# [7] = biological target: T4, ETV2 (Homo sapiens, UniProt O00321 1-342); conditions: protein: recombinant; tags: N-terminal GST; dsDNA, one strand shown
# T4 sequence: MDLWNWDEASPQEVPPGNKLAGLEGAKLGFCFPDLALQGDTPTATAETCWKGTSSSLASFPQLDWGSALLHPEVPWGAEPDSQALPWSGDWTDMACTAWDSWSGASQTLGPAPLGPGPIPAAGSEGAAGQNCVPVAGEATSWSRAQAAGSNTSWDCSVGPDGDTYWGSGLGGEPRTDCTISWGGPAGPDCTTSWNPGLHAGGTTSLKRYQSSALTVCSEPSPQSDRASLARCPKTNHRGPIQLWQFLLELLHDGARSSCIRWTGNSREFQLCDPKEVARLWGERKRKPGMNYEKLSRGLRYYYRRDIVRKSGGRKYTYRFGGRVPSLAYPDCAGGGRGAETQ
# In short: as §1
# [8] = biological target: T5, ELF3 (Homo sapiens, UniProt P78545 1-371); conditions: protein: recombinant; tags: N-terminal GST; dsDNA, one strand shown
# T5 sequence: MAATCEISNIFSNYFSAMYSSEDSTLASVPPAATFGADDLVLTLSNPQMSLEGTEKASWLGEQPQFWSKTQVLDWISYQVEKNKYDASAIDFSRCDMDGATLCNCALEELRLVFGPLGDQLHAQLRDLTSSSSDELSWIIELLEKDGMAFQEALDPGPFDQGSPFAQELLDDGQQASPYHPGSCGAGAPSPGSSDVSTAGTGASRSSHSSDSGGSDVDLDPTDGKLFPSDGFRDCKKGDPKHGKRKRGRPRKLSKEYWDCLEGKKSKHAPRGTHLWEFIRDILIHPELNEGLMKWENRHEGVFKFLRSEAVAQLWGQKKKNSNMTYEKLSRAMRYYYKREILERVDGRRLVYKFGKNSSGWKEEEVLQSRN
# In short: as §1
# [9] = biological target: CRX (Homo sapiens, UniProt O43186 1-299); conditions: protein: recombinant; tags: N-terminal GST; dsDNA, one strand shown
# In short: as §1
# [10] = biological target: ETV1 (Homo sapiens, UniProt P50549 1-477); conditions: protein: recombinant; tags: N-terminal GST; dsDNA, one strand shown
# In short: as §1
# Sequence of CRX (O43186 whole entry): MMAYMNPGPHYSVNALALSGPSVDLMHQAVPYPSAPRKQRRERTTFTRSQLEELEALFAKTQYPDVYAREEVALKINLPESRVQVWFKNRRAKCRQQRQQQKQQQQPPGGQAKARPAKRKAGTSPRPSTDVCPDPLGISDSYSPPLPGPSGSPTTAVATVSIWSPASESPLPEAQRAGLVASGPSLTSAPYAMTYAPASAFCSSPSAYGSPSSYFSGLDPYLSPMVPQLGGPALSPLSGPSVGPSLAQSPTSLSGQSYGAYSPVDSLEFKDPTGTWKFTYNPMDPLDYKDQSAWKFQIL
# Sequence of ETV5 (P41161 whole entry): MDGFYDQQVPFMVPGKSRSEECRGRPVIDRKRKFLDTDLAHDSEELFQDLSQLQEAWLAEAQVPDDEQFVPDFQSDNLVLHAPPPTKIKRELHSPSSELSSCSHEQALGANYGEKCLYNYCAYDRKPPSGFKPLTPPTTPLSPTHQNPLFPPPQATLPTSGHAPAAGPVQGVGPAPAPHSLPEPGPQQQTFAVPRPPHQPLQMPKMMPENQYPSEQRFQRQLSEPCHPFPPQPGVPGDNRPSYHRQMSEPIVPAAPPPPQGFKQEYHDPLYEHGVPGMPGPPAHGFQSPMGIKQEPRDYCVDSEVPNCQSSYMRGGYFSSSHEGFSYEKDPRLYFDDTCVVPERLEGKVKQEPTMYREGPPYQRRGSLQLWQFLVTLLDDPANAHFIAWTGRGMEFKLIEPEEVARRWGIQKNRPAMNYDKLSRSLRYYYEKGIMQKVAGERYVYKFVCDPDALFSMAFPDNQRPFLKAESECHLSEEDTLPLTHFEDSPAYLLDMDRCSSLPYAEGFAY
# Sequence of ELF4 (Q99607 whole entry): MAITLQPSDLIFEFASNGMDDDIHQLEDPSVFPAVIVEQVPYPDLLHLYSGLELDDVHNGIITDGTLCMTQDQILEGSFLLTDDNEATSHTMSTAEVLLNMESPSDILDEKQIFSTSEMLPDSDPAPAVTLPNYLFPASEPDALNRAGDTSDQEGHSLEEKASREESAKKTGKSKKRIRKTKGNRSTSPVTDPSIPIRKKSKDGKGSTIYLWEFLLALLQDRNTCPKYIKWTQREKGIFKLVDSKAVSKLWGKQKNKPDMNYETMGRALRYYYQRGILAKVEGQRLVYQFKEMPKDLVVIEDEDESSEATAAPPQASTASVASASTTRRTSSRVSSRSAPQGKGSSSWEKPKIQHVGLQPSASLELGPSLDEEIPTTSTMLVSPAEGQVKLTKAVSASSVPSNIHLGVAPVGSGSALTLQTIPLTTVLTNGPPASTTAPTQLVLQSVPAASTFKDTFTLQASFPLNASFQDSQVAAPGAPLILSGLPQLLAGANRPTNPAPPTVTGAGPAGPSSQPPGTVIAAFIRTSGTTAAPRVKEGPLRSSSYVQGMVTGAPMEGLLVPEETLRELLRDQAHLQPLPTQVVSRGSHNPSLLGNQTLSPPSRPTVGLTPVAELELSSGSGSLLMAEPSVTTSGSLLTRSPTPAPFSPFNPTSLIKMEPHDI
# Sequence of ETV1 (P50549 whole entry): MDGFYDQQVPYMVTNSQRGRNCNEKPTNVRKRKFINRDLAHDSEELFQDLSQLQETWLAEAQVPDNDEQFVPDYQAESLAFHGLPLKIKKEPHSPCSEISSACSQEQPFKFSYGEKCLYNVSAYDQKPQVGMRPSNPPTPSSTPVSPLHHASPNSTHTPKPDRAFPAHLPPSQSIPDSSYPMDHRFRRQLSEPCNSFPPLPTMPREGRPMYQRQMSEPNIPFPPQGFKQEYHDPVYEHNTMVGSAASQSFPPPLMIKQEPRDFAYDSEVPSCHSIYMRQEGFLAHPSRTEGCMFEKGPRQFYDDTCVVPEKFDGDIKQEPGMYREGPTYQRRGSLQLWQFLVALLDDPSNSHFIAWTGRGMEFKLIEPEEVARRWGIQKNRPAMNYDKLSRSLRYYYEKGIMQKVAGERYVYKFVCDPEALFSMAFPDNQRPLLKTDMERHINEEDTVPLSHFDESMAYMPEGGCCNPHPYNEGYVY
# Sequence of HSF1 (Q00613 whole entry): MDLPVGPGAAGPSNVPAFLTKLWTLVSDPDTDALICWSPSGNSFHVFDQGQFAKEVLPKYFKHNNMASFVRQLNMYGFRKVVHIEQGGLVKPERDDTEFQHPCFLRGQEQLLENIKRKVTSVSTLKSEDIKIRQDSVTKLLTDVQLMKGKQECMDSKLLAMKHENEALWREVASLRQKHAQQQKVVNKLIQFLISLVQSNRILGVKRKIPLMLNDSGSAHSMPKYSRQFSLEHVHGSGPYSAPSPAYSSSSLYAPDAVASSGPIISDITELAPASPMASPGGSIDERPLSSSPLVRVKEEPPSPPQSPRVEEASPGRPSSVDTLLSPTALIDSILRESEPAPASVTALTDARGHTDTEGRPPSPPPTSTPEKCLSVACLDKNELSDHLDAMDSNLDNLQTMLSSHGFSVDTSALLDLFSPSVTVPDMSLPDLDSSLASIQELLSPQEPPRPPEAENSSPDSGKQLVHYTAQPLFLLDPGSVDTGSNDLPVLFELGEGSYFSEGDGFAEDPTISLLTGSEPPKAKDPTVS
sequence,measurement,setting,value
TCCCTT,binding signal,[1],"1.51 fold enrichment (6-mer frequency, TF over GST control)"
same,binding signal,[2],"1.5 fold enrichment (6-mer frequency, TF over GST control)"
same,binding signal,[3],"1.51 fold enrichment (6-mer frequency, TF over GST control)"
same,binding signal,[4],"1.66 fold enrichment (6-mer frequency, TF over GST control)"
same,binding signal,[5],"1.68 fold enrichment (6-mer frequency, TF over GST control)"
same,binding signal,[6],"1.41 fold enrichment (6-mer frequency, TF over GST control)"
same,binding signal,[7],"1.32 fold enrichment (6-mer frequency, TF over GST control)"
same,binding signal,[8],"1.5 fold enrichment (6-mer frequency, TF over GST control)"
same,binding signal,[9],"1.69 fold enrichment (6-mer frequency, TF over GST control)"
same,binding signal,[10],"1.49 fold enrichment (6-mer frequency, TF over GST control)"
